An excerpt weighted towards active compounds, which were near 1.6% of everything screened.
V-ATPase pH: regulators of yeast V-ATPase proton pumping, primary screen, pHLuorin cytosolic pH fluorescence | response, % at 10 µM | S. cerevisiae | hit rate 0.37% among 350,000 | AID 504577, 2011; in the data active = response mostly above about 7.3%, no sharp cut-off; inactive = mostly below about 5.4%; note: actives read high
Rce1 inhib: yeast Rce1p protease inhibitors, primary screen, biochemical, fluorescence, cell-free homogeneous; yeast membranes, quenched prenylated peptide cleavage fluorescence; hit rate 0.27% among 290,000; CAAX prenyl protease 2 (Saccharomyces cerevisiae (strain ATCC 204508 / S288c)), Q03530; calls only; AID 2563, 2010;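 active = fall in fluorescence gain of 50% or more versus controls, with final raw signal at or below 3038400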
Efflux pump mplx: inhibitors of Candida efflux pumps in yeast, primary screen, S. cerevisiae, Nile Red, multiplex. S. cerevisiae Candida pump triplex. hit rate 0.44% among 330,000. inhibition, % at 10 µM;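 active = plate passing quality check with inhibition over a set limit, or well fluorescence over plate mean plus 4 SD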;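 note: Nile Red retained in pooled yeast measured as flow cytometry median fluorescence; higher means more Nile Red kept so more efflux inhibition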
GC-A act: GC-A stimulated cGMP production enhancers – HEK293 GC-A cells, cGMP TR-FRET, EC30 ANP, primary screen; Atrial natriuretic peptide receptor 1 (Homo sapiens), P16066; 0% at EC30 ANP, 100% saturating ANP; activation, % at 10 µM; hit rate 0.14% among 370,000; AID 1671463, 2021; in the data active = activation above about 40%
Target sequence (P16066 whole entry, looked up): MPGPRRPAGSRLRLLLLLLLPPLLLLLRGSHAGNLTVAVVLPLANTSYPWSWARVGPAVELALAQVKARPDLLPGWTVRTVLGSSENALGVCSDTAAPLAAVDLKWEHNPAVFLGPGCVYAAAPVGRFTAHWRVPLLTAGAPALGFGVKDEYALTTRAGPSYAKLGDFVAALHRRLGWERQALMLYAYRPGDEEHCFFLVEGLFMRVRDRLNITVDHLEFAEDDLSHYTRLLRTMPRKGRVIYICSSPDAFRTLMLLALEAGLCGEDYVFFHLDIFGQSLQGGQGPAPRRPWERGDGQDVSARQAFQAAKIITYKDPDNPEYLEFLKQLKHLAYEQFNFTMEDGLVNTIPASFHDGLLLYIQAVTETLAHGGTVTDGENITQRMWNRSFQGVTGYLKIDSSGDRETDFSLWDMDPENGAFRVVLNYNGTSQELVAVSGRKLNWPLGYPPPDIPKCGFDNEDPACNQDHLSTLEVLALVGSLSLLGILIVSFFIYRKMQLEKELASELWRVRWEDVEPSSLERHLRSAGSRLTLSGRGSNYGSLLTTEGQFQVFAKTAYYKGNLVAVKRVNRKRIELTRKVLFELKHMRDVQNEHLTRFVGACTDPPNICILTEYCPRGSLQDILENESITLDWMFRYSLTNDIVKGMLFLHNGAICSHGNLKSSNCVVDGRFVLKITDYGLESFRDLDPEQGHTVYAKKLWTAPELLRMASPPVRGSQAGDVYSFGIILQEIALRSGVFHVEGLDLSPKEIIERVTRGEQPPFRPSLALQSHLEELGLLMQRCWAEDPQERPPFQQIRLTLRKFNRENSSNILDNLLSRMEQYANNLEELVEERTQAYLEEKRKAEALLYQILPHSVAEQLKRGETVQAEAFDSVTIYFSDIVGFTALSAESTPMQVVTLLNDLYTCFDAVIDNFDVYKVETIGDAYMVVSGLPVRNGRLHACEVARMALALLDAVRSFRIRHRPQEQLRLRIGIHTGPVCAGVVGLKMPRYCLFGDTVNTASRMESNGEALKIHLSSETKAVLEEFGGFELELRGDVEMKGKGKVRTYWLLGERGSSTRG
NSD2 inh: NSD2 histone methyltransferase inhibitors, primary screen, biochemical, AlphaScreen, single concentration, set 2; Histone-lysine N-methyltransferase NSD2 (Homo sapiens), O96028; inhibition, % at 12.5 µM; NSD2 peptide methylation, 120 min; hit rate 0.54% among 310,000; in the data active = inhibition above about 50%
NPR2 activator: human GC-B receptor activators, primary screen, HEK293 GC-B cells, cGMP TR-FRET, EC30 CNP | Atrial natriuretic peptide receptor 2 (Homo sapiens), P20594 | hit rate 0.11% among 370,000 | 0% at EC30 CNP, 100% saturating CNP | AID 1920062, 2024 | activation, % at 10 µM;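 active = activation at 10 µM reaching about 35% in either raw or pattern-adjusted values, limit read from the data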
Numbers stand for hits; . = inactive; ? = inconclusive; / = no result given; + = active, no number.

SMILES	V-ATPase pH	Rce1 inhib	Efflux pump mplx	GC-A act	NSD2 inh	NPR2 activator
O=C(c1ccccc1CCc1ccccc1)N1CCCC1	40	.	.	.	.	.
C=CCN1C(=O)[C@@H](CC(=O)N2CCCCC2)[C@]2(C(=O)OCC)CCCCC/C=C/12	/	/	/	.	/	.
CCCCCCCCN1C(=O)[C@@H](CC(=O)NCc2cccc3ccccc23)C[C@@]2(C(=O)OC)C1=C[C@H](COCc1ccccc1)O[C@@H]2C	/	/	/	.	/	.
O=C1NC2(C=Cc3c(ccc4ccccc34)O2)Oc2ccccc21 (stereo not given)	.	+	.	/	.	/
CC(CC(=O)c1ccc(F)cc1)N1CCN(c2ccccc2)CC1 (stereo not given)	.	/	/	63	.	.
O=C(Oc1c(CN2CCOCC2)cc(Cl)c2cccnc12)c1ccccc1Br	.	.	.	.	.	.
COc1ccc2cc3cc(C(=O)NCc4ccc5c(c4)OCO5)oc3nc2c1	.	.	.	.	.	.
O=S(=O)(c1ccccc1)c1nc(-c2ccco2)oc1N1CCCCC1	.	+	.	.	.	.
O=C(O)c1ccccc1NS(=O)(=O)c1ccc(N/N=C/c2ccc(O)c(O)c2)c([N+](=O)[O-])c1	.	/	/	.	116	.
O=C(O)[C@H]1CCCN1C(=O)c1ccccc1N1C(=O)[C@@H]2Cc3c([nH]c4ccccc34)C(c3cccc(Cl)c3)N2C1=O (stereo not given in full)	.	.	.	.	/	35
CC(=O)NC1CCCCN(Cc2cccc(F)c2)C1=O (stereo not given)	/	/	/	.	/	.
CCCn1c(/N=C/c2cc(OC)ccc2O)nc2ccccc21	.	.	.	.	.	.
CC1(C)CC(=O)C2=C(C1)NC(Nc1nc3ccccc3o1)=NC2c1ccccn1 (stereo not given)	.	.	.	46	/	.
COc1cc(NC(=O)C/C(C)=N/NC(=O)c2cccc(O)c2)c(OC)cc1Cl	.	+	.	.	.	.
Cc1cc2n(n1)C(c1ccc3c(c1)OCO3)Nc1c(C)cccc1-2 (stereo not given)	.	.	.	.	.	.
CC(=O)Nc1ccccc1C(=O)C(=O)Nc1cccc(Br)c1	.	.	.	.	.	.
CC(C)C[C@@H]1COc2cc(Br)ccc2S(=O)(=O)N1Cc1cn(CCC2OCCO2)nn1	/	/	/	.	/	.
O=C(NCc1cccnc1)O[C@H]1CC[C@@]23CCCN2C(=O)CCC[C@H]3C1	/	/	/	.	/	.
C=CCOc1ccc(C2NC(=S)NC3=C2CCc2ccccc23)cc1 (stereo not given)	.	.	.	.	.	.
Cc1cccc(Cn2cc(COC(=O)NCC(C)C)nn2)c1	/	/	/	.	/	.
O=C(O)CN1C(=O)/C(=C\C(Br)=C\c2ccccc2)SC1=S	.	.	.	.	55	.
CCCCCc1ccc(NC(=O)O[C@@H]2CC[C@@]34CCCN3C(=O)CCC[C@H]4C2)cc1	/	/	/	.	.	.
Cc1csc(NC(=O)CSc2nc(C)nc3c2c(=O)n(C)c(=O)n3C)n1	.	.	.	.	/	37
Cc1ccc(Nc2c(-c3ccccc3)nc3cnccn23)cc1	.	.	.	49	.	.
COc1cccc(CNC2CCC23CCC(C)CC3)c1 (stereo not given)	/	/	/	.	/	.
SMILES	V-ATPase pH	Rce1 inhib	Efflux pump mplx	GC-A act	NSD2 inh	NPR2 activator
COc1ccc(CC2(CO)CCN(Cc3cccc(OC)c3OC)CC2)cc1	15	.	.	.	.	.
Cc1nc2ccc(S(=O)(=O)NCC(=O)N(C)Cc3ccccc3Cl)cc2s1	/	/	/	.	.	.
CC1=C(C(=O)N2CCOCC2)C(c2ccc(Cl)cc2)NC(=S)N1 (stereo not given)	.	.	.	54	.	61
N#C/C(C(=O)Nc1ccc(Cl)cc1)=C(/S)Nc1ccccc1	.	.	.	58	.	.
CN1C(=O)[C@@H]2[C@H](C1=O)[C@@H]1C(=O)Nc3ccccc3C(=O)N1[C@@H]2c1ccc(Br)cc1	.	.	.	.	/	.
Cc1cc(Br)c(NC(=O)COC(=O)CSc2nnc(-c3ccc(Cl)cc3)o2)c(Br)c1	.	.	.	60	.	.
Nc1nc2ccc(S(=O)(=O)N3CCCCC3)cc2s1	.	.	.	.	/	.
COCOCCn1cc(CN2CCS(=O)(=O)N(Cc3ccc(-c4ccc(Cl)cc4)cc3)C(C)C2=O)nn1 (stereo not given)	.	/	/	49	/	.
COc1ccc(-c2nc(NC(=O)CSc3nnc4ccccn34)ns2)cc1	/	.	.	.	.	45
O=C(Nc1ccc(Cl)c(Cl)c1)Nc1ccon1	.	.	6.5	.	.	.
CCOC(=O)c1cnc2ccc(C(=O)OC)cc2c1NCCc1ccc(OC)c(OC)c1	.	.	.	.	.	36
CC1=CN2C(=N)/C(=C/c3ccco3)C(=O)N=C2S1	.	.	.	.	.	.
Cc1cc(C)cc(N=Cc2ccc([N+](=O)[O-])s2)c1	112	.	.	.	.	.
Cc1ccc(Nc2cc(C)nc3ncnn23)c(Cl)c1	.	.	.	.	/	.
CC(=O)c1cc(-c2ccccc2S(=O)(=O)NC(C)(C)C)c(=O)n2c1CCC2	/	/	/	.	/	.
O=[N+]([O-])c1ccc(C=Nc2ccc(Cl)c([N+](=O)[O-])c2)s1	145	/	/	.	/	.
CCN(CC)Cc1c(O)c(Cl)cc2c(C)c(C)c(=O)oc12	.	?	.	.	.	.
O=C(C(=Cc1ccc(F)cc1)c1ccccc1)c1ccc(O)cc1	.	/	/	68	.	.
O=C1c2ccccc2C(=O)C12OC2c1cccc2ccccc12 (stereo not given)	.	.	.	.	101	.
COc1ccc(-c2nc3cnccn3c2Nc2ccc(C)cc2)cc1	.	.	.	62	/	48
N#CCCn1cc(/C=N/NC(N)=S)c(-c2ccc(Br)cc2)n1	.	.	.	.	.	55
CN(c1ccccc1)S(=O)(=O)c1ccc(C(=O)Nc2nnc(C3CC3)s2)cc1	.	.	.	.	.	.
O=C(CSc1nnc(-c2cnccn2)n1-c1ccccc1)c1ccccc1Br	/	/	/	.	.	.
COCCN(C(=O)CNC(=O)c1ccco1)C(C(=O)NC1CCCC1)c1ccccc1 (stereo not given)	.	.	.	.	.	.
COc1cccc(C(c2nnnn2CCc2ccccc2)N2CCN(c3ccccc3)CC2)c1OC (stereo not given)	.	.	.	.	.	.

From PubChem BioAssay
